From the supplement of paper PMC10127200
Where a name gives a salt, the structure may show the parent alone.

tested on: 786-O; experiment: Euclidean distance of Cell Painting phenotypic profile (signed KS, 77 features) to DMSO centroid (dimensionless distance); 5 or 10 uM (library dependent); higher = stronger phenotypic change vs DMSO (phenoactivity); conditions: 48 h
How it was run: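 Five cancer lines and a healthy fibroblast line received library compounds at 10 or 5 uM (library-dependent, 0.1% DMSO final) for 48 h. Stained cells were imaged confocally at 20X (9 fields/well). Harmony extracted 77 features, each scored as a signed Kolmogorov-Smirnov statistic against same-plate vehicle wells. Profiles were plate-position corrected, correlation-weighted and replicate-averaged at the top dose. Phenoactivity is the Euclidean distance from each profile to the median vehicle profile.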

Row | Compound | Euclidean distance
1 | O=C(CCc1ccc(O)cc1)c1c(O)cc(O)cc1O [Phloretin] | 0.62
2 | CS(=O)(=O)c1ccc([C@@H](O)[C@@H](CO)NC(=O)C(Cl)Cl)cc1 [Thiamphenicol] | 1.41
3 | O=C(O)Cc1ccccc1Nc1c(Cl)cccc1Cl [Diclofenac Epolamine] | 0.939
4 | CCCCCCCCCC(=O)OC1(c2ccc(Cl)cc2)CCN(CCCC(=O)c2ccc(F)cc2)CC1 [Haloperidol Decanoate] | 0.828
5 | CCCCc1nc(-c2ccc(OCCCN(CC)CC)cc2)cn1-c1ccc(Oc2ccc(Cl)cc2)cc1 [Azeliragon] | 6.58
6 | CC(C)(C)NCC(O)c1cc(O)cc(O)c1 (stereo unspecified) [Terbutaline Sulfate] | 1.21
7 | CCCCOC(=O)c1ccc(N)cc1 [Butamben] | 1.09
8 | CN(C)CCCN1c2ccccc2Sc2ccccc21 [Promazine hydrochloride] | 1.46
9 | COCCCN1CCC(NC(=O)c2cc(Cl)c(N)c3c2OCC3)CC1 [Prucalopride Succinat] | 0.911
10 | O=C(O)C(O)C(O)C(=O)O (stereo unspecified) [Tartaric acid] | 0.758
11 | CCc1c(C)[nH]c2c1C(=O)C(CN1CCOCC1)CC2 (stereo unspecified) [Molindone hydrochloride] | 1.11
12 | COc1ccc(COc2ccc(Cc3cnc(N)nc3N)cc2OC)cc1 | 0.708
13 | CCCCCCCCCCCCC[N+](C)(C)Cc1ccccc1 [Benzalkonium chloride] | 2.54
14 | CCCNS(=O)(=O)Nc1ncnc(OCCOc2ncc(Br)cn2)c1-c1ccc(Br)cc1 [Macitentan] | 1.36
15 | CC(C)NNC(=O)c1ccncc1 [Iproniazid] | 1.02
16 | CC(C)(S)[C@@H](N)C(=O)O [Penicillamine] | 1.02
17 | Oc1c2ccccc2c2c3c(cccc13)N=N2 | 1.18
18 | Nc1ncnc2c1c(-c1cccc(OCc3ccccc3)c1)cn2C1CC(CN2CCCC2)C1 (stereo unspecified) | 2.84

Row | Compound | Euclidean distance
19 | Fc1ccc([C@@H]2CCNC[C@H]2COc2ccc3c(c2)OCO3)cc1 [Paroxetine HCl] | 1.46
20 | COc1ccc(-c2nc3cc(C4=NNC(=O)CC4C)ccc3[nH]2)cc1 (stereo unspecified) [Pimobendan] | 1.43
21 | CCN(CC)CCNC(=O)c1c(C)[nH]c(/C=C2\C(=O)Nc3ccc(F)cc32)c1C [Sunitinib] | 3.58
22 | CCCCCCCCCC(=O)N[C@H]1[C@H](Oc2c3cc4cc2Oc2ccc(cc2Cl)[C@@H](O[C@@H]2O[C@H](CO)[C@@H](O)[C@H](O)[C@H]2NC(C)=O)[C@@H]2NC(=O)[C@H](NC(=O)[C@@H]4NC(=O)[C@H]4NC(=O)[C@@H](Cc5ccc(c(Cl)c5)O3)NC(=O)[C@H](N)c3ccc(O)c(c3)Oc3cc(O)cc4c3)c3ccc(O)c(c3)-c3c(OC4O[C@H](CO)[C@@H](O)[C@H](O)[C@@H]4O)cc(O)cc3[C@@H](C(=O)O)NC2=O)O[C@H](CO)[C@@H](O)[C@@H]1O (stereo partly specified) [Teicoplanin] | 1.09
23 | COC(=O)C1=C(C)NC(C)=C(C(=O)OCCN2CCN(C(c3ccccc3)c3ccccc3)CC2)C1c1cccc([N+](=O)[O-])c1 (stereo unspecified) [Manidipine 2HCl] | 1.93
24 | C#CCN(C)CCCOc1ccc(Cl)cc1Cl [Clorgyline HCl] | 0.821
25 | Nc1nccs1 [Aminothiazole] | 0.905
26 | COc1nc(C)nc(Cl)c1NC1=NCCN1 [Moxonidine] | 1.15
27 | COc1ccccc1N1CCN(CCN2C(=O)CC3(CCCC3)CC2=O)CC1 | 1.45
28 | O=C(NCc1c(F)cc(F)cc1F)c1cn2c(c(O)c1=O)C(=O)N1[C@H]3CC[C@H](C3)O[C@@H]1C2 [Bictegravir] | 1.77
29 | CC(C)=CCOc1ccc(/C=C/C(=O)c2ccc(OCC=C(C)C)cc2OCC(=O)O)cc1 [Sofalcone] | 1.25
30 | Cc1ccc(Nc2nccc(N(C)c3ccc4c(C)n(C)nc4c3)n2)cc1S(N)(=O)=O | 2.42
31 | NC12CC3CC(CC(C3)C1)C2 [Amantadine HCl] | 1.14
32 | CC(C)NCC(O)COc1ccc(CCOCC2CC2)cc1 (stereo unspecified) [Betaxolol] | 0.891
33 | O=C1NS(=O)(=O)c2ccccc21 [Saccharin] | 1.09
34 | Cc1cc(OCc2nnc(SC3CCCC3)n2-c2cccnc2)ccc1-c1ccc(S(C)(=O)=O)cc1 | 3.57
35 | Cc1ccc(C(=O)N(CCCN)[C@@H](c2oc3cc(Cl)ccc3c(=O)c2Cc2ccccc2)C(C)C)cc1 | 3.9
36 | COc1cc2ncc(-c3ccccc3)nc2cc1OC [Tyrphostin AG 1296] | 1.46
